# Data reported in PubChem BioAssay (NCATS).
# Records with an inconclusive call do not appear. Activity calls are given as the source filed them. Unless noted, calls come from the whole dose curve; as a rule, active = well fitted curve in the direction sought with a large enough effect; inconclusive = small, poorly fitted or top-dose-only effect, or another doubt; inactive = no such curve, though single readings can be large; an effect the other way counts as inactive or inconclusive.
# Legend:
# [1] = Primary qHTS for inhibitors of nuclear receptor binding SET domain protein 2 (NSD2) in an isogenic RCH-ACV NSD2 p.E1099K mutant (9B) (AID 1645876); note: nearly all actives have a fitted effect of over 70% in size; note: potency is the fitted concentration of half-maximal effect
# [2] = Primary qHTS for inhibitors of nuclear receptor binding SET domain protein 2 (NSD2) in an RCH-ACV wild type WT cells (2C) (AID 1645877); note: nearly all actives have a fitted effect of over 70% in size; note: potency is the fitted concentration of half-maximal effect
# [3] = molecular target: N-terminal Xaa-Pro-Lys N-methyltransferase 1 (Homo sapiens) (UniProt Q9BV86); assay: Confirmatory qHTS for Inhibitors of N-terminal methyltransferase 1 (NTMT1): MTaseGlo Assay (AID 1645874); note: nearly all actives have a fitted effect of over 65% in size; note: potency is the fitted concentration of half-maximal effect
# Outline: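 SPKRIA peptide at 1 uM was methylated by 125 nM NTMT1 using 100 uM SAM over 30 min at room temperature, following a 15 min compound preincubation. Product SAH was detected luminescently.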
# [4] = qHTS for Inhibitors of Ubiquitin-specific Protease USP2a Using CHOP2 as the Reporter: K633 Counterscreen (AID 652168); note: series mostly up to about 57 µM; % of control where 0% means no effect
# Outline: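 Detection-system control: fluorescence of K48-linked DiUb-4IQF substrate (100 nM as added) tracked over time, Ex 525/Em 598, with pinned compounds and no enzyme, in pH 8 Tris buffer containing beta-mercaptoethanol and 0.05% Chaps.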
# [5] = molecular target: Ubiquitin carboxyl-terminal hydrolase 2 (Homo sapiens) (UniProt O75604); assay: qHTS for Inhibitors of Ubiquitin-specific Protease USP2a Using CHOP2 as the Reporter: K484 Substrate (AID 652173); conditions: USP2 cleavage of DiUb K48 IQF substrate, fluorescence;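 note: cleavage of internally quenched K48 di-ubiquitin substrate measured as rising fluorescence over time; potency is the fitted concentration of half-maximal effect; nearly all actives have a fitted effect of over 70% in size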
# Outline: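 Kinetic fluorescence (Ex 525/Em 598) tracked cleavage of an internally quenched K48 di-ubiquitin substrate, added as a 100 nM solution. The enzyme was added as a 5 nM USP2 solution before compound pinning, with no-enzyme controls. Buffer: Tris pH 8, beta-mercaptoethanol, CHAPS.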
# [6] = molecular target: Rap guanine nucleotide exchange factor 3 (Homo sapiens) (UniProt O95398); assay: Confirmatory qHTS for agonist of cAMP-regulated guanine nucleotide exchange factor 3 (EPAC1) (AID 1645881);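 note: EPAC1 catalysed release of BODIPY-GDP from Rap1B seen as fluorescence loss; 100% = effect of cAMP agonist control; nearly all actives have a fitted effect of over 75% in size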
# [7] = molecular target: Rap guanine nucleotide exchange factor 4 (Homo sapiens) (UniProt Q8WZA2); assay: Confirmatory qHTS for agonist of cAMP-regulated guanine nucleotide exchange factor 4 (EPAC2) (AID 1645884);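 note: nucleotide exchange releases bodipy-GDP from Rap1 and this lowers its fluorescence; % is set by controls: 0 for no effect and ±100 for the full control effect; nearly all actives have a fitted effect of over 65% in size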
# [8] = molecular target: Rap guanine nucleotide exchange factor 4 (Homo sapiens) (UniProt Q8WZA2); assay: Confirmatory qHTS for antagonist of cAMP-regulated guanine nucleotide exchange factor 4 (EPAC2) (AID 1645885); note: % is set by controls: 0 for no effect and ±100 for the full control effect; nearly all actives have a fitted effect of over 25% in size
# [9] = molecular target: Rap guanine nucleotide exchange factor 3 (Homo sapiens) (UniProt O95398); assay: Counterscreen qHTS for antagonist of cAMP-regulated guanine nucleotide exchange factor 3 (EPAC1) (AID 1645888); note: % of control where 0% means no effect
# Outline: (§1)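 Rap1B-BODIPY-GDP 250 nM + GDP 50 uM; cpds 7-pt, final 9.74 nM–152 uM (activator mode) or from 7.32 nM upwards (inhibitor mode); RT; FI 480/540 nm at 5 and 30 min, then ± cAMP, reread.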
# [10] = molecular target: Rap guanine nucleotide exchange factor 3 (Homo sapiens) (UniProt O95398); assay: Counterscreen qHTS for agonist of cAMP-regulated guanine nucleotide exchange factor 3 (EPAC1) (AID 1645889); note: nearly all actives have a fitted effect of over 40% in size; note: potency is the fitted concentration of half-maximal effect
# Outline: as §1
# [11] = molecular target: Glutathione peroxidase 1 (Homo sapiens) (UniProt P07203); assay: Primary qHTS Assay for Inhibitors of Recombinant Selenoprotein Glutathione Peroxidase 1 (GPX1) (AID 1845191); note: nearly all actives have a fitted effect of over 65% in size
# Outline: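 NADPH consumption tracked by fluorescence at 340/450 nm between t=0 and t=15 min, room temperature. Final mix: 10 nM GPX1, 100 nM glutathione reductase, 1 mM GSH, 0.5 mM NADPH, 0.5 mM cumene hydroperoxide, 0.01% BSA; 30 min compound–enzyme preincubation.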
# [12] = molecular target: Rap guanine nucleotide exchange factor 3 (Homo sapiens) (UniProt O95398); assay: Confirmatory qHTS for antagonist of cAMP-regulated guanine nucleotide exchange factor 3 (EPAC1) (AID 1645880);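 note: plate controls were DMSO only for no effect and full effect of the ATA control for full effect; nearly all actives have a fitted effect of over 55% in size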
# Outline: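 Released BODIPY-GDP fluoresces less than Rap1-bound BODIPY-GDP; the signal is followed at 480/540 nm at 5-min intervals over 30 min, after 5 min at room temperature. Reactions contain 100 nM EPAC1, 250 nM RAP1B-BODIPY-GDP and 50 uM GDP; results are normalized to ATA and DMSO.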
# [13] = molecular target: Phospholipid hydroperoxide glutathione peroxidase GPX4 (Homo sapiens) (UniProt P36969); assay: Primary qHTS Assay for Inhibitors of Recombinant Selenoprotein Glutathione Peroxidase 4 (GPX4) (AID 1845192); note: series mostly up to about 50 µM; % is set by controls: 0 for no effect and ±100 for the full control effect; nearly all actives have a fitted effect of over 65% in size
# Outline: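 NADPH consumption followed by fluorescence at 340/450 nm, t=0 and after 15 min at room temperature. Reaction started with cumene hydroperoxide (0.5 mM final) after 30 min compound–GPX4 preincubation; final 200 nM GPX4, 100 nM GR, 1 mM GSH, 0.5 mM NADPH.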
# [14] = qHTS drug screen for cell cycle checkpoint inhibitors in PARPi-resistant BRCA-mutant ovarian cancer cell lines. (AID 1963452; calls by dose curve); conditions: PEO1/OlaR viability, CellTiter-Glo luminescence, 96 h, stronger effect = lower value
# Outline: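 PEO1, PEO4 and PEO1/OlaR ovarian cancer cells, 600 per well, exposed 96 h at 37C to a dilution series. Viability read by CellTiter-Glo luminescence, normalized to DMSO and empty wells; activity summarized as Z-AUC.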
# [15] = measured here: PEO1 parental Z-AUC
# Chain of Rap guanine nucleotide exchange factor 4 (Homo sapiens) (Q8WZA2 whole entry, looked up): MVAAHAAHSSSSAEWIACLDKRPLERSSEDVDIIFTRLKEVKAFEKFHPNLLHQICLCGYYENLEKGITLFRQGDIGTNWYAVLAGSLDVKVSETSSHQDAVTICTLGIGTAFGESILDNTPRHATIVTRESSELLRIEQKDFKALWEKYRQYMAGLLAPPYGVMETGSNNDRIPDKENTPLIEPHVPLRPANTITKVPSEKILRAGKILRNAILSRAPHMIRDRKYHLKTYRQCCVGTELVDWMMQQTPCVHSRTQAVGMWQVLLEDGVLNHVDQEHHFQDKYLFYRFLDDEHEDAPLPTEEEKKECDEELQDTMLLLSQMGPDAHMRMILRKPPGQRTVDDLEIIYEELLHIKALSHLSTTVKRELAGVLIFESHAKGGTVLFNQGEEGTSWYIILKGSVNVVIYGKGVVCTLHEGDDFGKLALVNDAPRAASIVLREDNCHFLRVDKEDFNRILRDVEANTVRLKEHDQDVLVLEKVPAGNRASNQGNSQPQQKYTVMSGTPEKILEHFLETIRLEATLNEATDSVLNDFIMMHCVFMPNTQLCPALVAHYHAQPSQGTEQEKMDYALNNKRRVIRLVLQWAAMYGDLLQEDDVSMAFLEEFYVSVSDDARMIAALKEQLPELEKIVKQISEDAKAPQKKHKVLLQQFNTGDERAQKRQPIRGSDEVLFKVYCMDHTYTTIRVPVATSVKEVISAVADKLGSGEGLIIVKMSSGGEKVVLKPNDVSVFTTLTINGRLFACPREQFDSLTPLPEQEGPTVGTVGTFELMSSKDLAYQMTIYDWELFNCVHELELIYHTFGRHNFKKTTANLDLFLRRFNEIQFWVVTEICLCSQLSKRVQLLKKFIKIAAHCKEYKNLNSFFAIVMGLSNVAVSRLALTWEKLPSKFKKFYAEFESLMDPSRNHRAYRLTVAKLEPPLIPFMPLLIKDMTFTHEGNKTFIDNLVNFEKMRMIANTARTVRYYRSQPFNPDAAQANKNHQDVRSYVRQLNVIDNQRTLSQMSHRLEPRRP
# Chain of N-terminal Xaa-Pro-Lys N-methyltransferase 1 (Homo sapiens) (Q9BV86 whole entry, looked up): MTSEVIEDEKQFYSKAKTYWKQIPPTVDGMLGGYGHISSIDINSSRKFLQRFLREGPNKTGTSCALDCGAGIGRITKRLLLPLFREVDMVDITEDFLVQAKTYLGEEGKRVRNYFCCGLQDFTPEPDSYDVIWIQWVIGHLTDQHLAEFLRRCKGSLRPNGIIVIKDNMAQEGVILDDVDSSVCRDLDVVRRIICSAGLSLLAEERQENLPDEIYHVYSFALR
# Chain of Glutathione peroxidase 1 (Homo sapiens) (P07203 whole entry, looked up): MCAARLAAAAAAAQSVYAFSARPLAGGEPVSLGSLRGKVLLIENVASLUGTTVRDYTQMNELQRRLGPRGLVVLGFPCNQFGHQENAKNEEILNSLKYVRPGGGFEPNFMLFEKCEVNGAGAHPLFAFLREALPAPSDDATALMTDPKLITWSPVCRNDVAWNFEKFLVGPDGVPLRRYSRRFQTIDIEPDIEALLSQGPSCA
# Chain of Rap guanine nucleotide exchange factor 3 (Homo sapiens) (O95398 whole entry, looked up): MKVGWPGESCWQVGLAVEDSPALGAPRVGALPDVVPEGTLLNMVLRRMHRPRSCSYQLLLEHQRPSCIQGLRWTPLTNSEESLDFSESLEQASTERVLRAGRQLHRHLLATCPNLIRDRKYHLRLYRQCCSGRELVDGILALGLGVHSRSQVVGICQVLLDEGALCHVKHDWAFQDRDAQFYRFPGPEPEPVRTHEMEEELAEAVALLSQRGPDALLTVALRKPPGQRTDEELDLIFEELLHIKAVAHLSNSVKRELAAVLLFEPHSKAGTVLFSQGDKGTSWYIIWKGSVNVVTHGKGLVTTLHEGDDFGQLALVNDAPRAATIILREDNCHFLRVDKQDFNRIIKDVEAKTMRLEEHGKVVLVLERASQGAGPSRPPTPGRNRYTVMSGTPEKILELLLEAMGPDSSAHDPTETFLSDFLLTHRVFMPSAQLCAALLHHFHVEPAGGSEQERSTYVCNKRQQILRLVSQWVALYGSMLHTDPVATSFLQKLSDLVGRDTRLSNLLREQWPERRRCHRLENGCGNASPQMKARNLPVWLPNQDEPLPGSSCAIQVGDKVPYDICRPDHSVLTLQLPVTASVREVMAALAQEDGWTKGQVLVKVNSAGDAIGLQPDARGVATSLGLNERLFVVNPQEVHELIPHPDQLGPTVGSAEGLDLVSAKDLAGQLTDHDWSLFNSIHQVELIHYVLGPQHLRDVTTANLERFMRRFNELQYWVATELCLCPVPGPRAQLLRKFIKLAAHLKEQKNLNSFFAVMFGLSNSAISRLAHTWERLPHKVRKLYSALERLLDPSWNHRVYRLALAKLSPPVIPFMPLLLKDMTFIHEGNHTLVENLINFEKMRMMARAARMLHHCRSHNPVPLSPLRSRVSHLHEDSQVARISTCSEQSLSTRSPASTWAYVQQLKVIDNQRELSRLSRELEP
# Chain of Phospholipid hydroperoxide glutathione peroxidase GPX4 (Homo sapiens) (P36969 whole entry, looked up): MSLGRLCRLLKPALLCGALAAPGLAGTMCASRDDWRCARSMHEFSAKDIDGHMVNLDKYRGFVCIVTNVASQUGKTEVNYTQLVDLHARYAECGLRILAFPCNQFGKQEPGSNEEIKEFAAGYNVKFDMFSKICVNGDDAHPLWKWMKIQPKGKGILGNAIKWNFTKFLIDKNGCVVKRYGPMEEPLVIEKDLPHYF
# Chain of Ubiquitin carboxyl-terminal hydrolase 2 (Homo sapiens) (O75604 whole entry, looked up): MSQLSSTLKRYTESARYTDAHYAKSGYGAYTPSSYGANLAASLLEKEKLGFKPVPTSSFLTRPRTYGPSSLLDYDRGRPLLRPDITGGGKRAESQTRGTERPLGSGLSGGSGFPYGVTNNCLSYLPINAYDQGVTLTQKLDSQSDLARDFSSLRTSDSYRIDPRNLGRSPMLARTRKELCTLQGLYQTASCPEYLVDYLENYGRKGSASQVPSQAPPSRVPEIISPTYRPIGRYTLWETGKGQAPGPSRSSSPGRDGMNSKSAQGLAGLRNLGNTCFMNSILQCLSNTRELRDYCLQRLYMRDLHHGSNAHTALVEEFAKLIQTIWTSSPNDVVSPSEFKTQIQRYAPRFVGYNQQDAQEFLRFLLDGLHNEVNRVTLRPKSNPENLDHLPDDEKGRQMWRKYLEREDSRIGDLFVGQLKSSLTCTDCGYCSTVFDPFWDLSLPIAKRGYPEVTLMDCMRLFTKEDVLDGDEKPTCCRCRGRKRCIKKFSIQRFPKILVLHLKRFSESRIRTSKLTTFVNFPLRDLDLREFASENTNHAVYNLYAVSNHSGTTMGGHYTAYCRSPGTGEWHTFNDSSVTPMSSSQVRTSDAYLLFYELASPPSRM
smiles,measurement,setting,value
Cc1c(O)cccc1C(=O)NC(CSc1ccccc1)C(O)CN1CC2CCCCC2CC1C(=O)NC(C)(C)C (stereo unspecified),Potency,[1],23.5 µM (active)
same,Potency,[2],20.9 µM (active)
Cc1cc(C)n2c(Nc3c(C)cccc3C)c(-c3ccsc3)nc2n1,Potency,[3],inactive
CCCn1c(/C=C/c2ccccc2)nc2ccccc21,Potency,[3],inactive
Cc1ccc(S(=O)(=O)Nc2cnccc2C(=O)Nc2nc(-c3cccc(C)c3)cs2)cc1,outcome,[4],inactive
same,Potency,[5],1.37 µM (active)
same,Potency,[3],17.3 µM (active)
COc1ccc(Nc2ncnc3sc4c(c23)CCCC4)cc1,Potency,[3],15.8 µM (active)
S=C(Nc1ccccn1)c1ccccn1,Potency,[3],10.3 µM (active)
COc1ccc(C(=O)Nc2noc3ccccc23)cc1,Potency,[3],39.8 µM (active)
COc1ccc(C(=O)Nc2onc3c2CCCC3)cc1,Potency,[3],inactive
Oc1cccc(Nc2nc(-c3ccccc3)nc3ccccc23)c1,Potency,[3],15.8 µM (active)
Cc1cccc(-n2cnc3cc(C(=O)NC4CCCC4)ccc32)c1,Potency,[3],39.8 µM (active)
COc1ccccc1C(=O)Nc1onc2c1CCCC2,Potency,[3],inactive
COCCCNC(=O)CSc1c2c(nc3ccc(Cl)cc13)CCCC2,Potency,[3],inactive
COC(=O)c1ccc(NC(=O)CSc2nc3ccc(OC)cc3[nH]2)cc1,Potency,[3],inactive
Cc1ccc(Nc2ncnc3c2cnn3-c2ccccc2)c(C)c1,Potency,[3],3.98 µM (active)
Cc1cccc(C(=O)Nc2sc3c(c2C(=O)O)CCCC3)c1,Potency,[3],35.5 µM (active)
same,Potency,[6],inactive
same,Potency,[7],inactive
same,Potency,[8],inactive
same,Potency,[9],inactive
same,Potency,[10],inactive
COc1cc2nc(Nc3ccc(C)c(C)c3)nc(N)c2cc1OC,Potency,[3],39.8 µM (active)
O=C(Nc1nc2c(s1)CCCC2)c1ccccc1F,Potency,[3],39.8 µM (active)
CC(NC(=O)c1sc2ncccc2c1-n1cccc1)c1ccccc1 (stereo unspecified),Potency,[3],28.2 µM (active)
same,Potency,[6],inactive
same,Potency,[7],inactive
same,Potency,[8],inactive
same,Potency,[9],inactive
O=c1cc(-c2ccccc2)oc2ccc(O)cc12,Potency,[3],20 µM (active)
same,Potency,[1],18.4 µM (active)
same,Potency,[11],inactive
Oc1cccc(Nc2cc(-c3ccccc3)ncn2)c1,Potency,[3],39.8 µM (active)
COc1cc2c(NC3CCN(C(C)C)CC3)nc(N3CCCN(CC4CCCCC4)CC3)nc2cc1OCCCN1CCCC1,Potency,[3],34.5 µM (active)
COc1cc2nc(N3CCCCC3)nc(NC3CC3)c2cc1OC,Potency,[3],34.5 µM (active)
Cc1ccc(-n2ncc3c(NCCO)ncnc32)cc1Cl,Potency,[3],31.6 µM (active)
COc1cc2nc(N3CCCC3)nc(NC3CC3)c2cc1OC,Potency,[3],38.8 µM (active)
O=C1NC(=O)/C(=C/c2ccc(-c3ccc(F)cc3)o2)S1,Potency,[1],inactive
COc1cc2c(NC3CCN(C(C)C)CC3)nc(N3CCCN(C4CCCCC4)CC3)nc2cc1OCCCN1CCCCC1,Potency,[3],34.5 µM (active)
Cc1cn(C2C[C@H](O)[C@@H](CO)O2)c(=O)[nH]c1=O (stereo partly specified),Potency,[1],inactive
same,Potency,[2],inactive
COc1cc(-c2nc3ccc(Cl)cn3c2Nc2ccc3c(c2)OCCO3)ccc1O,Potency,[3],5.15 µM (active)
Cc1cccc(NC(=O)c2sc3nc(-c4cc5ccc(O)cc5oc4=O)[nH]c(=O)c3c2C)c1,Potency,[3],6.02 µM (active)
same,Potency,[12],inactive
same,Potency,[9],inactive
same,Potency,[10],50.1 µM (active)
CC(C)CCNc1ncnc2c1cnn2-c1cccc(Cl)c1,Potency,[3],14.1 µM (active)
COc1c/c(=C2\C=c3ccccc3=N2)[nH]/c1=C/c1[nH]c(C)cc1C,Potency,[3],35 µM (active)
same,Potency,[11],inactive
O=C(c1ccc(Nc2nc(C3CC3)cn3c(-c4cn[nH]c4)cnc23)c(F)c1)N1CCOCC1,Potency,[1],9.34 µM (active)
same,Potency,[2],9.34 µM (active)
same,Potency,[11],inactive
same,Potency,[13],inactive
same,Z-AUC,[14],0.98 (inactive)
same,Z-AUC,[14]; [15],0.912
same,Z-AUC,[14]; measured here: PEO4 Z-AUC,1.07
NC(=O)c1ccc2nc(-c3ccc(C4(N)CCC4)cc3)c(-c3ccccc3)n2n1,Potency,[1],0.296 µM (active)
same,Potency,[2],0.332 µM (active)
same,Potency,[11],inactive
same,Potency,[13],inactive
same,Z-AUC,[14],-0.331 (inactive)
same,Z-AUC,[14]; [15],-0.179
same,Z-AUC,[14]; measured here: PEO4 Z-AUC,0.0521
CCCCOc1ccc(CC/C=C2\SC(=O)N(CCN)C2=O)cc1,Potency,[1],9.2 µM (active)
same,Potency,[2],8.2 µM (active)
